In the library only some 3.6% were active in any assay of this set; here they are far more common.
GPR32 ag: GPR32 (DRV1) agonism, beta-arrestin recruitment; 2.5% of 48,000 active; CHO-K1 GPR32 beta-arrestin PathHunter luminescence, 90 min; zero percent set by DMSO-only wells; O75388; activation, % at 76.9 µM;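 active means activation of at least 60% and not above a set upper limit, about 1 call in 100 departs from these limits; inconclusive means activation of 40% to 60%, or above that upper limit; inactive means activation under 40%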; further: 0% is about no effect
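Step 1: seed CHO-K1 GPR32 beta-arrestin cells, 2,500/well, overnight at 37 °C. Step 2: add compounds, 90 min at 37 °C. Step 3: detection reagent, 1 h ambient, then luminescence.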
B2AR arrestin ag: beta-arrestin recruitment by human beta2-adrenergic receptor ligands | HTLA Tango cells, beta-arrestin recruitment, luciferase luminescence, 18 h | Potency, µM (top dose mostly 46.1 µM), hits mostly activators | 44,000 tested, under 10 active | AID 1347077;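 further: potency means the concentration at half of the fitted maximal effect; 0% = DMSO and full agonism = EC100 isoproterenol or metaproterenol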
Target sequence (P07550 whole entry, looked up): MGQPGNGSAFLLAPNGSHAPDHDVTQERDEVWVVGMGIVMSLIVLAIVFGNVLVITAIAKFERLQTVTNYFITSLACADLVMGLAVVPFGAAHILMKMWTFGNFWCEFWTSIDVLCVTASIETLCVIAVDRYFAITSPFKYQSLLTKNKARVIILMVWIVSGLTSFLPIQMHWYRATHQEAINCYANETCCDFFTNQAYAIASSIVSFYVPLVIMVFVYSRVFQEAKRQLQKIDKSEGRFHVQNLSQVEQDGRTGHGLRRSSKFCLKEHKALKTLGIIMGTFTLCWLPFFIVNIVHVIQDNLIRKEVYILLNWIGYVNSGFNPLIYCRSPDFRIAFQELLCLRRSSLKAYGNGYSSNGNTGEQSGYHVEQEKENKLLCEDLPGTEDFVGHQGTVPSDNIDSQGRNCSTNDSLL
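Luminescence read-out: arrestin recruitment to recombinant beta2-AR releases tTA, inducing luciferase. Cells exposed 18 hr at 37 degrees C to up to 46 microM compound; %Activity from corrected signal, concentration-response curves classified by r2, magnitude and efficacy.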
GALK inh: GALK (human) enzyme inhibition. P51570. recombinant GALK, Kinase-Glo ATP luminescence, 1 h. Potency, µM (doses to about 57.5 µM), inactives show at the highest dose activity, negative = inhibition, actives largely listed as inhibitors. 44,000 tested, under 10 active. AID 1347072;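 further: plate controls were full GALK reaction for no effect and reaction lacking GALK for full effect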
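Reactions with and without enzyme served as controls. GALK at 5 nM phosphorylates 100 uM galactose using 35 uM ATP (HEPES pH 8.0, Mg2+) for 1 h at RT, with luminescence read 10 min after adding Kinase-Glo Plus.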
TSG101-PTAP inh: TSG101-PTAP interaction inhibition, HIV-1 budding. Fluorescence polarization, FITC-PTAP peptide/Tsg101, 20 min. Potency, µM (highest dose often 115 µM), actives largely listed as inhibitors. 44,000 tested, under 10 active. Q99816; further: potency means the concentration at half of the fitted maximal effect; 0% is about no effect
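Steps: Tsg101 binding domain (10 uM final) in HEPES pH 7.5/NaCl/Tween 20/EDTA/TCEP; add compound; add FITC-PTAP peptide (50 nM final); incubate 20 min r.t.; read polarization.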
NTMT1 inhibitor: NTMT1 methyltransferase inhibition. Q9BV86. NTMT1 MTase-Glo SAH luminescence, purified enzyme. Potency, µM (top dose mostly 114 µM), for the others: at the highest dose activity change, negative = inhibition, usual class: inhibitors. 2.5% of 59,000 active. AID 1645870;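 further: potency means the concentration at half of the fitted maximal effect; plate controls were DMSO vehicle for no effect and no enzyme for full effect; nearly all actives have a fitted effect of over 65% in size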
Target sequence (Q9BV86 whole entry, looked up): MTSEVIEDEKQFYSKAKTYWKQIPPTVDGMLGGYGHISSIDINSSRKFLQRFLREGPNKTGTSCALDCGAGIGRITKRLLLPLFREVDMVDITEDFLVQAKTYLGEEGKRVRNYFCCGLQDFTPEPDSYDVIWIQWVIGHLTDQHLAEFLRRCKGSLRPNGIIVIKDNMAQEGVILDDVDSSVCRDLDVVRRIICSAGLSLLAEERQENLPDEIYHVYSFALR
GALC G270D act: galactocerebrosidase G270D activity enhancement, cell-based. 145M-Twi-hGALC-G270D cells (Twitcher mouse brain line with human GALC G270D), HMU-beta-Gal fluorescence, 48 h. Potency, µM (top dose mostly 57.5 µM), most hits filed as activators. 0.1% of 45,000 active. AID 1159614; further: potency means the concentration at half of the fitted maximal effect; 0% is about no effect; nearly all actives have a fitted effect of over 65% in size
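Live 145M-Twi cells (Twitcher mouse brain-derived, GALC-null) stably expressing human GALC-G270D, with a wild-type GALC line, were compound-treated. Residual GALC activity was then read as fluorescence from 0.1 mM final HMU-β-gal at pH 5.2; higher signal means activation.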
Numbers without * were called inactive; ! = a repeat was not active; [ ] = remark or other dose. Unless noted, the call rests on the fitted dose curve; in most records, active means well fitted curve in the direction sought with a large enough effect; inconclusive means small, poorly fitted or top-dose-only effect, or another doubt; inactive means no such curve, though single readings can be large; an effect the other way counts as inactive or inconclusive.

What do the screens show for `COc1ccc(Cl)cc1NC(=O)CN1C(=O)COc2ccc(S(=O)(=O)NC3CCCC3)cc21`?
GPR32 ag: -2; B2AR arrestin ag: inactive; GALK inh: -3%; TSG101-PTAP inh: inactive; NTMT1 inhibitor: -1%; GALC G270D act: inactive

How did Cc1nn2c(=O)cc(COC(=O)c3ccc(NC(=O)COc4ccccc4F)cc3)nc2s1 do in these assays?
GPR32 ag: 62*; B2AR arrestin ag: inactive; GALK inh: 5%; TSG101-PTAP inh: inactive; NTMT1 inhibitor: inconclusive; GALC G270D act: inactive

How did Cc1ccc2scc(N3CCN(c4cccc(C(F)(F)F)c4)CC3)c(=O)c2c1 do in these assays?
GPR32 ag: -23; B2AR arrestin ag: inactive; GALK inh: 2%; TSG101-PTAP inh: inactive; NTMT1 inhibitor: -6%; GALC G270D act: inactive

Results for N#C/C(=C\c1ccc(O)c(O)c1)C(=O)Nc1ccccc1 ?
GPR32 ag: -27

How did CN(Cc1ccc(-c2ccccc2)cc1)c1nc(-c2ccccc2C(F)(F)F)nc2ccccc12 do in these assays?
NTMT1 inhibitor: -1%

Results for Cc1ccc(/C=C/C(=O)Nc2nc(-c3cccs3)ns2)cc1 ?
GPR32 ag: 70*; B2AR arrestin ag: inactive; GALK inh: 0%; TSG101-PTAP inh: inactive; NTMT1 inhibitor: 8%; GALC G270D act: inactive

What do the screens show for `CCc1ccc(OCC(=O)Nc2ccc(Cl)c(-c3nc4ncccc4o3)c2)cc1`?
GPR32 ag: 118*; B2AR arrestin ag: inactive; GALK inh: -17%; TSG101-PTAP inh: inactive; NTMT1 inhibitor: 5%; GALC G270D act: inactive

Results for O=C(c1ccc(Nc2nccc(-c3cc4ccccc4s3)n2)cc1)N1CCC(N2CCCC2)CC1 ?
NTMT1 inhibitor: 28µM*!

Results for COc1cc(C(=O)O)ccc1NC(=O)[C@@H]1N[C@@H](CC(C)(C)C)[C@](C#N)(c2ccc(Cl)cc2F)[C@H]1c1cccc(Cl)c1F ?
NTMT1 inhibitor: 11µM*

How did COc1ccc(CCN2CCC(CNC(=O)c3cnn(-c4ccccc4)c3C3CCN(C(=O)OC(C)(C)C)CC3)CC2)cc1 do in these assays?
GPR32 ag: -11; B2AR arrestin ag: inactive; GALK inh: 3%; TSG101-PTAP inh: inactive; NTMT1 inhibitor: inconclusive; GALC G270D act: inactive

How did NC(N)=NN=C(/C=C/c1ccc([N+](=O)[O-])o1)/C=C/c1ccc([N+](=O)[O-])o1 do in these assays?
GPR32 ag: -26; NTMT1 inhibitor: 40µM*; GALC G270D act: inactive

Results for O=C(Nc1ccc2nc(SCC(=O)N3CCOCC3)sc2c1)c1cccc(F)c1 ?
GPR32 ag: -7; B2AR arrestin ag: inactive; GALK inh: -4%; TSG101-PTAP inh: inactive; NTMT1 inhibitor: 0%; GALC G270D act: inactive

What do the screens show for `COc1ccc(N2CCN(C(=O)Nc3ccc(Cl)cc3)CC2)cc1`?
GPR32 ag: 20; B2AR arrestin ag: inactive; GALK inh: 0%; TSG101-PTAP inh: inactive; NTMT1 inhibitor: -18%; GALC G270D act: inactive

Results for CCNC(=O)CCC/C=C\C[C@@H]1[C@@H](/C=C/C(O)CCc2ccccc2)[C@@H](O)C[C@@H]1O (stereo partly drawn) ?
NTMT1 inhibitor: 2%[57.5 µM]

How did CC(=O)c1cccc(NS(=O)(=O)c2ccc3c(c2)NC(=O)CC(=O)N3)c1 do in these assays?
GPR32 ag: 0; B2AR arrestin ag: inactive; GALK inh: -3%; TSG101-PTAP inh: inactive; NTMT1 inhibitor: 4%; GALC G270D act: inactive

What do the screens show for `N=C(N)c1ccc2cc(OC(=O)c3ccc(N=C(N)N)cc3)ccc2c1`?
GPR32 ag: -32; NTMT1 inhibitor: 79µM*!; GALC G270D act: inactive

What do the screens show for `O=S(=O)(Nc1nc(-c2ccccc2C(F)(F)F)nc2ccccc12)c1ccc(-c2ccnc(C(F)(F)F)c2)cc1`?
NTMT1 inhibitor: -22%

What do the screens show for `O=[S+]([O-])(NCC#CCSc1nnc(-c2cccc3ccccc23)o1)c1ccc(F)cc1`?
NTMT1 inhibitor: 14%

How did CCCNC(=O)c1cn2ncnc(Nc3cc(C(=O)NC4CC4)ccc3C)c2c1C do in these assays?
NTMT1 inhibitor: 10%

What do the screens show for `Cc1ccc(OCCn2c(CCNC(=O)c3cccc(NC(=O)OC(C)(C)C)c3)nc3ccccc32)cc1`?
NTMT1 inhibitor: 8%[57.5 µM]

Results for CC(C)(C)c1ccc(C(=O)Nc2onc3c2CCCC3)cc1 ?
GPR32 ag: 88*; B2AR arrestin ag: inactive; GALK inh: 0%; TSG101-PTAP inh: inactive; NTMT1 inhibitor: -3%; GALC G270D act: inactive

What do the screens show for `COc1ccc(CNC(=O)c2cc(-c3cccc(Cl)c3)on2)cc1`?
GPR32 ag: 66*; B2AR arrestin ag: inactive; GALK inh: -4%; TSG101-PTAP inh: inactive

What do the screens show for `O=c1c2ccccc2nc2sc(Nc3cccc(N4CCNCC4)c3)nn12`?
NTMT1 inhibitor: 50µM*!

Results for Cc1ccc(OCCn2c(CCNC(=O)c3ccc(C(F)(F)F)cc3)nc3ccccc32)cc1 ?
NTMT1 inhibitor: -8%

Results for N#Cc1cc(NC(=O)Nc2nnc(-c3ccncc3)s2)ccc1Cl ?
NTMT1 inhibitor: -16%

How did COc1ccc(C(=O)CN2CCN(S(=O)(=O)c3ccc(C(C)C)cc3)CC2)cc1 do in these assays?
GPR32 ag: 20; B2AR arrestin ag: inactive; GALK inh: 1%; TSG101-PTAP inh: inactive; NTMT1 inhibitor: 56µM*; GALC G270D act: inactive

What do the screens show for `Cc1cc(C)c2sc(N3CCN(C(=O)C4CC4)CC3)nc2c1`?
GPR32 ag: 33; B2AR arrestin ag: inactive; GALK inh: -1%; TSG101-PTAP inh: inactive; NTMT1 inhibitor: 79µM*; GALC G270D act: inactive

How did COc1cc(C(=O)NS(=O)(=O)c2ccccc2C)ccc1Cc1cn(C)c2ccc(NC(=O)OC3CCCC3)cc12 do in these assays?
GPR32 ag: 46; NTMT1 inhibitor: 71µM*; GALC G270D act: inactive

How did CCCN(CCC)c1nc(-c2ccccc2F)nc2ccccc12 do in these assays?
GPR32 ag: 48; B2AR arrestin ag: inactive; GALK inh: 1%; TSG101-PTAP inh: inactive; NTMT1 inhibitor: -2%; GALC G270D act: inactive
